This note sets out measurements from PubChem BioAssay (Tox21).

The structures appear in SMILES notation. Active and inactive are the calls of the source. A call without a number means that no potency is given here. Calls follow the shape of the dose curve; as a rule, active = well fitted activation curve with a large enough effect in the repeat runs; inconclusive = weak or mixed curves; inactive = flat fitted curve, though single readings scatter.

KiSS-1 receptor (Homo sapiens), sequence (Q969F8 whole entry, looked up): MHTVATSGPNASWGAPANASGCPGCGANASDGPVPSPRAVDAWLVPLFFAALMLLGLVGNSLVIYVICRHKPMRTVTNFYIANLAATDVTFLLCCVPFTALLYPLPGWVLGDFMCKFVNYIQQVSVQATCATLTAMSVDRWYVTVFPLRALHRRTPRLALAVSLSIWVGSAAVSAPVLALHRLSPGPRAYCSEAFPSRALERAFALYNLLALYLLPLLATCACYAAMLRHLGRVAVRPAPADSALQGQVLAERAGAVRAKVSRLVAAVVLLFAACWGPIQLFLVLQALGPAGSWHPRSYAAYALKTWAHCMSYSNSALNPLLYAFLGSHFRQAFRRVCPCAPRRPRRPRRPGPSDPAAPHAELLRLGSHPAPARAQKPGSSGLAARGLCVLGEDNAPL

The target in this experiment is KiSS-1 receptor (Homo sapiens) (UniProt Q969F8). The experiment can be described thus: Human kisspeptin (KISS1R) small molecule agonists, calcium flux assay in KISS1R-HEK293 cells (AID 1920064). Conditions: KISS1R-HEK293, calcium flux fluorescence, agonist; series mostly up to 76.8 µM. The text has this:
National Center for Advancing Translational Sciences [NCATS]
Division of Preclinical Innovation [DPI]
U.S. Environmental Protection Agency [EPA]
National Institutes of Environmental Health Sciences [NIEHS]
National Toxicology Program [NTP]
U.S. Food and Drug Administration [FDA]
Kisspeptin and its receptor KISS1R play key roles in mammalian reproduction due to their involvement in the onset of puberty and control of the hypothalamic-pituitary-gonadal axis such as regulates GnRH release from the hypothalamus. The kisspeptin/KISS1R system also plays a direct role in peripheral organs (including the ovary, testis, uterus, and placenta) and is implicated in reproductive diseases such as miscarriage and polycystic ovary syndrome (PCOS). Abnormal KISS1R activity is associated with abnormal puberty, infertility, endometriosis, and hormone-dependent tumors. The KISS1 receptor (KISS1R, also called GPR54), a G-protein-coupled receptor (GPCR), acts (through phospholipase C) to increase intracellular inositol trisphosphate and then release intracellular calcium stores. Cell-based KISS1R-HEK293 assay is using HEK293 cells that have been genetically engineered to express the human KISS1R, which activity can be measured by calcium signaling. A compound/drug can activate (agonist) KISS1R that can be monitored by levels of intracellular calcium.
KISS1R-HEK293 cells developed by Codex Corp contain human KISS1R gene, which was stably integrated into HEK 293 cells. The compound activation can be detected by fluorescence intensity via calcium flux assay. This cell line has been used to screen the Tox21 10K compound library to identify agonists of KISS1R.
KISS1R-Hek293 cells were dispensed at 1500 cells/4uL/well in 1536-well black wall/clear bottom plates using a multidrop dispenser. After the assay plates were incubated at a 37 C/5% CO2 incubator for 18 hours, 4 microL of Calcium Dye Solution was added to each well. The plates were incubated at 37 C for 1 hour. And then 23 nL of compounds dissolved in DMSO, positive controls, or DMSO only was transferred to the assay plate by a pin tool station. The fluorescence intensity in the plates was measured using FDSS 7000EX kinetic plate reader with a filter set of Ex/Em=480/540 for 3 min at 1 sec intervals. Each test compound was measured at 15 concentrations and in triplicates.
A general note: A change in cytosolic calcium serves as a functional read-out for many receptors and channels.
Consider `COC(=O)C(C)Oc1ccc(Oc2ncc(C(F)(F)F)cc2Cl)cc1` (stereo not given), for which the Potency result was “inactive”. Regarding `O=C(O)c1ccccc1C(=O)O`, the Potency entry is “inactive”. `Nc1nc2ccccc2[nH]1`: the Potency result was “inactive”. The entry for `CCCCOC(=O)c1ccc(O)cc1` is “inactive”; for `CCCCCC(=O)O` it is “inactive”. The result for `C/C=C(C)/C=C/C=C(C)C` reads “inactive”. The entry for `C/C=C/C(=O)N(CC)c1ccccc1C` is “inactive”. For the molecule `OC[C@H]1O[C@@H](Oc2ccc(O)cc2)[C@H](O)[C@@H](O)[C@@H]1O`, the Potency entry was “inactive”. `CC(=O)OC/C=C(\C)CCC=C(C)C`: the Potency result was “inactive”. For the molecule `Cc1cc(Cc2ccc(N)c(C)c2)ccc1N`, the Potency entry was “inactive”. The result for `OC(CCl)CCl` reads “inactive”.

As to `C=C(C)C1CC=C(C)C(OC(C)=O)C1` (stereo not given), the Potency result was “inactive”. Regarding `O=c1ccc2ccccc2o1`, the Potency entry was “inactive”. For `CCCCCCCCCCCCCO`, the Potency entry was “inactive”. With `CCCCCCCC(=O)O`, the Potency entry was “inactive”. Consider `CC(C)(N)CO`, for which the Potency entry was “inactive”. The result for `CCCCOC(=O)c1ccc(N)cc1` reads “inactive”. The result for `CCCC(=O)O` reads “inactive”. With `CC(=O)Oc1ccc(C(c2ccc(OC(C)=O)cc2)c2ccccn2)cc1`, the Potency entry was “inactive”. Consider `CC1=C(/C=C/C(C)=C/C=C/C(C)=C/C(=O)O)C(C)(C)CCC1`, for which the Potency entry is “inactive”. As for `Nc1ncn([C@@H]2O[C@H](CO)[C@@H](O)[C@H]2O)c(=O)n1`, the Potency result was “inactive”. Take `C=C(C)OC(C)=O`: the Potency entry was “inactive”.

In the case of `C[Si](C)(C)O[Si](C)(C)C`, the Potency result was “inactive”.

For `CCC(C)C=O` (stereo not given), the Potency entry was “inactive”. Turning to `CC(=O)OCC(=O)[C@@]12N=C(C)O[C@@H]1C[C@H]1[C@@H]3CCC4=CC(=O)C=C[C@]4(C)[C@H]3[C@@H](O)C[C@@]12C`, the Potency result was “inactive”. As to `CC1=NN(c2ccccc2)C(=O)C1`, the Potency entry was “inactive”. On to `CCCCCCC(C)O` (stereo not given), for which the Potency entry was “inactive”.

Regarding `O=C(O)CC(O)C(=O)O` (stereo not given), the Potency result is “inactive”.

For `CC(C)CC(C)CC(O)CC(C)C` (stereo not given), the Potency result was “inactive”. Regarding `CC(O)COc1ccccc1` (stereo not given), the Potency entry was “inactive”. The entry for `CN1CCC[C@H]1c1cccnc1` is “inactive”; for `c1ccc2c(c1)ccc1cc3c(ccc4ccccc43)cc12` it is “inactive”.

Regarding `Cc1cccc(C(=O)O)c1`, the Potency result is “inactive”.

Consider `c1ccc2scnc2c1`, for which the Potency result is “inactive”. The entry for `CC1(C)O[C@@H]2C[C@H]3[C@@H]4CCC5=CC(=O)C=C[C@]5(C)[C@@]4(F)[C@@H](O)C[C@]3(C)[C@]2(C(=O)CO)O1` is “inactive”.

On to `COC(=O)CCCC(=O)OC`, for which the Potency entry was “inactive”. Consider `NC(CO)(CO)CO`, for which the Potency entry is “inactive”. `CCCCOC(=O)COc1ccc(Cl)cc1Cl`: the Potency entry was “inactive”. The result for `O=C(O)c1cccc([N+](=O)[O-])c1` reads “inactive”.

Regarding `Nc1ccc2c(c1)C(=O)c1ccccc1C2=O`, the Potency result was “inactive”.
